# Most compounds without a hit are left out; they make up all but 4.8% or so of the library.
# SMARCA2 act: SMARCA2 function activation, primary screen. MG213 cells, MMTV-luciferase reporter, dexamethasone, overnight. activation, % at 9.1 µM. 370,000 tested, 1% active. AID 652017; in the data active = activation above about 7.8%;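 also: 0% = vehicle wells and 100% = reference activator wells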
# hcDAF-12 act: activates DAF-12 receptor from parasite H. contortus; HEK293 hcDAF-12 lit1-tk-luc reporter, luminescence; 0% DMSO, 100% Δ7-dafachronic acid; activation, % at 6.8 µM; 370,000 tested, 1.4% active;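 active = activation above the mean of all tested compounds plus 3 SD, cut at about 5.5% in these data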;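 also: 100% = response to 3 µM Δ7-dafachronic acid high control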
# hgDAF-12 ag: agonists of H. glycines DAF-12 nuclear receptor | HEK293 GAL4-hgDAF12 UAS-luciferase reporter, agonist luminescence; normalized to butyrate control | activation, % at 6.8 µM | 370,000 tested, 1.8% active | AID 687014;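 active = activation above a cutoff set at the mean of all screened compounds plus 3 SD, cut at about 10% in these data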;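 also: 0% = DMSO wells and 100% = sodium butyrate wells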
# DAX1 inh-1: inhibits human nuclear receptor DAX1. HEK293 Gal4-DAX1 luciferase reporter, luminescence. inhibition, % at 6.75 µM. 340,000 tested, 0.99% active. P51843;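 active = inhibition above the mean over all tested compounds plus 3 SD, cut at about 4.2% in these data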;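 also: 0% = DAX1-transfected cells with DMSO and 100% = empty-vector control cells with DMSO; inhibition shows as a rise in luminescence from relieved DAX1 repression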
# Target sequence (P51843 207-470 limits assumed): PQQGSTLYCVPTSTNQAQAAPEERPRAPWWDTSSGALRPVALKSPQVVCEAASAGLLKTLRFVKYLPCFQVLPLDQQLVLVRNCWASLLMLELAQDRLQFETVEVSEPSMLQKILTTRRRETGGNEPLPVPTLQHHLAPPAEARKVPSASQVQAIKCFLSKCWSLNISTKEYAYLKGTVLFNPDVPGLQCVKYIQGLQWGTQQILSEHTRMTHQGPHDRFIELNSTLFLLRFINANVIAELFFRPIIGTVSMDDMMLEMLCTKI
# ssDAF-12 act: activates DAF-12 receptor from parasite S. stercoralis | AID 652126 | 370,000 tested, 1% active | activation, % at 6.8 µM | HEK293 ssDAF-12/GRIP1 lit1-tk-luc reporter, luminescence; % of 3 µM dafachronic acid response;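 active = activation above the mean over all tested compounds plus 3 SD, cut at about 0.9% in these data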;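 also: 0% = DMSO-only wells and 100% = 3 µM delta7-dafachronic acid wells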
# DAX1 inh-2: inhibitors of DAX1 repression of SF-1 activated StAR promoter; HEK293T StAR-luciferase reporter, SF-1/DAX-1 repression relief; inhibition, % at 6.8 µM; 370,000 tested, 1.1% active; AID 652010;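 active = inhibition above the mean over all tested compounds plus 3 SD, cut at about 3.6% in these data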;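 also: 0% = DAX-1 cells with DMSO and 100% = cells lacking DAX-1 with DMSO; higher inhibition means more luminescence from relief of DAX-1 repression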
# * hit, by the source's call; . = no result shown.
SMILES,SMARCA2 act,hcDAF-12 act,hgDAF-12 ag,DAX1 inh-1,ssDAF-12 act,DAX1 inh-2
Cc1ccccc1NC(=S)NCCc1ccccc1,1,0,-1,0,-1,0
COc1ccccc1NC(=S)N1CC(C)OC(C)C1 (stereo unspecified),2,-1,-2,4.6*,-2,0
CCc1c(Cc2ccccc2)ncn1CCc1ccccc1OC,-10,-3,-5,.,-1,-3
CN(C(=O)/C=C/c1ccccc1)C1CCS(=O)(=O)C1 (stereo unspecified),0,1,2,2,-1,0
CCCCCCCCN1C(=O)[C@@H](CC(=O)N2CCC(c3ccccc3)CC2)C[C@@]2(C(=O)OC)C1=C[C@H](C(C)C)O[C@@H]2C1CC1,-1,0,-4,.,-1,1
Cc1cc(C(=O)CSc2nc(N)cc(N)n2)c(C)n1C1CC1,2,1,3,1,-1,-1
CN(c1ccccc1)S(=O)(=O)c1cccc(NC(=O)CCN2C(=O)C3CCCCC3C2=O)c1 (stereo unspecified),2,1,0,-1,1.8*,-2
O=C(O)c1ccc(-c2nnc(-c3ccc([N+](=O)[O-])cc3)o2)cc1,0,0,1,0,-1,0
Cc1cc(NC(=O)COC(=O)c2cccc(OCc3ccccc3)c2)no1,0,0,1,4,0,0
Cc1ccc(CNC(=O)C(OC(=O)c2cccs2)C(C)C)cc1 (stereo unspecified),-2,-1,1,4.6*,-1,0
C=CCN=C1S/C(=C\c2ccc(N(C)C)cc2)C(=O)N1CC=C,7,-1,3,4.7*,-1,1
CCCCCCCCN1C(=O)[C@@H](CC(=O)NCC23CC4CC(CC(C4)C2)C3)C[C@@]2(C(=O)OC)C1=C[C@H](C1CCCC1)O[C@@H]2C,-5,1,-1,.,-1,0
COc1cc(NS(=O)(=O)c2ccc(C)cc2C)cc(OC)c1OC,-5,-4,-8,-3,-2,-3
CCOC(=O)N1CCC(Nc2c(-c3ccc(C)cc3)c(=O)c2=O)CC1,0,0,-2,-1,3.5*,0
c1cncc(CNc2nc(-c3cccnc3)nc3ccccc23)c1,1,-1,0,0,-1,-1
C[C@@H]1CCCN1c1cccc2c1S(=O)(=O)N1CC[C@H](C1)O2,-2,-3,0,.,1,0
Cc1ccc(/C=N/OC(=O)c2c(C)noc2-c2snnc2C)cc1,-2,0,0,5.7*,-1,0
Cc1cc(C)n2nc3ccccc3c2n1,-1,3,0,-1,0,0
Cc1ccc(-c2nc(NCCCO)c3ccccc3n2)cc1,0,4,4,1,0,0
C(=C\c1ccccc1)/CSc1nc2ncccc2[nH]1,-1,1,5,4.5*,0,0
COc1ccc(-c2oc(=O)c3cc(OC)c(OC)cc3c2-c2ccc3c(c2)OCO3)cc1,5,-1,2,1,-1,0
O=C(C(=O)N1CCC(CNS(=O)(=O)c2cc(C(F)(F)F)cc(C(F)(F)F)c2)CC1)c1cc2ccccc2o1,-2,0,2,.,0,0
Cc1ccc(-c2cn(-c3ccccc3F)c(=S)[nH]2)cc1,0,3,11*,4.4*,1,1
Cc1ccc2nc(/C(C#N)=C/c3ccccc3C(=O)O)[nH]c2c1,3,4,5,8.4*,1.0*,0
COc1ccc2c(c1)c1nnc(SCC(=O)NC3CC3)nc1n2C,-2,4,0,1,1.7*,0
SMILES,SMARCA2 act,hcDAF-12 act,hgDAF-12 ag,DAX1 inh-1,ssDAF-12 act,DAX1 inh-2
S=c1nc2ccccc2c2nc(-c3ccccc3Br)[nH]n12,1,-1,0,0,-1,0
C=CC[C@H]1c2ccccc2[C@H]2N3N=Cc4ccccc4[C@H]3[C@H](CCCC)C(=O)N2N1C(=O)NCc1ccccc1,-2,0,-1,.,-1,-1
CCCCNc1nc2cccnc2s1,-1,0,5,6.3*,-1,0
O=C1CC(c2ccco2)CC2=C1C=Nc1ccccc1N2 (stereo unspecified),-2,-2,0,-2,-2,0
CCOC1=C2CN(S(=O)(=O)c3ccc(C)cc3)[C@H](c3ccccc3)C[C@H]2[C@H]2C(=O)N(c3ccccc3)C(=O)[C@H]2C1,-1,0,-1,.,-1,4.0*
CCOc1ccc2nc(NC(=O)CN3C(=O)C4CCCCC4C3=O)sc2c1 (stereo unspecified),0,0,6,0,-1,3.7*
Cn1c(NC(=O)c2ccccc2)nc(Cc2ccccc2)c1Cc1ccccc1,-6,-3,-2,.,-1,0
Cc1n[nH]c(C)c1CCC(=O)N/N=C/c1c[nH]c2ccccc12,-3,6.1*,1,1,2.1*,1
CCOC(=O)c1ccc(OC)c(OC)c1Cl,7,-1,0,5.8*,-1,-1
COc1cccc(C(=O)NCCn2ccc3ccccc32)c1,3,5,12*,2,-1,4
COC(=O)[C@]12C[C@H](CC(=O)NCc3cccc4ccccc34)C(=O)N(Cc3ccco3)C1=C[C@H](C(C)C)O[C@@H]2C1CC1,-5,-2,-2,.,-1,1
Cc1cc(C)c(C)c(S(=O)(=O)NCC(=O)N2CCCC2)c1C,-3,-3,1,1,0.9*,0
CNc1nc(-c2ccc3c(c2)CCN3C(=O)c2ccccc2F)c(C)s1,2,-1,1,-2,-1,-1
O=C1CSC(=S)N1c1cccc(F)c1,-1,0,-2,2,-2,0
Nc1nc(NCCCN2CCOCC2)nc(Nc2ccccc2F)c1[N+](=O)[O-],-5,-2,-4,4.5*,-1,0
O=C(COc1ccccc1[N+](=O)[O-])NCC1(N2CCCCC2)CCCCC1,-2,1,2,0,0,1
COC(=O)[C@]12C[C@H](CC(=O)NCC34CC5CC(CC(C5)C3)C4)C(=O)N(CCc3ccc(OC)c(OC)c3)C1=C[C@H](C(C)(C)C)O[C@@H]2C,-3,-2,-2,.,-2,-2
COc1ccc(C)c2sc(=NC(=O)C(C)C)n(C)c12,1,2,-1,0,-1,-1
Cn1ccc2ccc(-c3ccc4c(c3)[C@]3(CCC[C@@H](OCc5ccccc5)[C@@H]3NC(=O)CCc3ccccc3)C(=O)N4Cc3ccccc3)cc21,-4,-2,-1,.,-1,0
On1c(-c2ccc(Cl)cc2)nc2ccccc21,2,3,11*,.,0,2
Cc1nc(NC(=S)NC(=O)COc2ccccc2Cl)ccc1Br,-2,-2,-3,0,0.9*,-1
COC(=O)[C@]12C[C@H](CC(=O)NCc3cccs3)C(=O)N(Cc3ccco3)C1=C[C@H](COCc1ccccc1)O[C@@H]2C,-3,-1,3,.,-2,-1
